# ChEMBL document CHEMBL3988442, “University of Dundee, Small-Polar-MMV Screening Library” (2021)
# Hit rate of the full screen: of about 48,000 compounds, about 13,000 (27%) showed an effect of 50% or more. Some of the results follow.
# Tested on: Wolbachia pipientis
# Test: Anti-Wolbachia Cell-Based Screen
# Assay type: functional
# Design: scale not given: in the data most compounds retested in dose-response had high values
# Conditions: 5 µM
row,Structure (SMILES),Percent Effect [%]
1,Fc1cnc(N2CC[C@@H](N3CCOCC3)[C@@H]2Cc2ccccc2)nc1,-1.587
2,COCCN(C)C[C@@H]1CN(C(=O)c2c(C)cccc2OC)C[C@@H]1CO,2.605
3,CCn1cc(CN2CCCN(C(=O)c3c(C)oc(C)c3C)CC2)cn1,105.9
4,O=C(CCc1nnc2ccccn2c1=O)NCc1ccco1,105.9
5,NC(=O)CC1CCN(C(=O)CCOc2ccc(Cl)cc2)CC1,-10.96
6,Cc1cc(N(Cc2ccccc2F)C2CC2)n2nc(C(F)(F)F)nc2n1,37.88
7,CC1CCN(C(=O)CN2CCC(c3n[nH]c(C4CC4)n3)CC2)CC1,-23.79
8,CCC1CN(CCCNS(C)(=O)=O)c2ccccc2O1 (stereo unspecified),-7.766
9,CCNS(=O)(=O)c1ccc(C)c(C(=O)N(C)Cc2ccccc2C)c1,-10.61
10,c1ccn(Cc2nnc3n2CCCN(c2cnccn2)C3)c1,100.7
11,CC(C)Oc1ccccc1C(=O)NCCc1nncn1C,-7.55
12,CS(=O)(=O)c1cc(Cl)cnc1C1CCN(C(=O)C2CCCO2)CC1 (stereo unspecified),120.4
13,CCOCCS(=O)(=O)Cc1ccn(-c2cccc(F)c2)n1,-15
14,Cc1ccccc1CS(=O)(=O)NCCCN1CCCCC1,-4.018
15,COCCN(C)CCN1CC2(CCN(C(=O)C3CCOC3)CC2)OC1=O (stereo unspecified),-2.366
16,COc1cc(NCC(c2ccccn2)N(C)C)ncn1 (stereo unspecified),0.2576
17,CC1c2ncc(Cn3cncn3)n2CCN1CC1CCOCC1.O=C(O)C(F)(F)F (stereo unspecified),55.37
18,CC(C)(NC(=O)Cc1ccccc1F)C(C)(C)C(=O)O,10.54
19,Cc1c(C(=O)NC2(C#N)CCCC2)nnn1-c1ccccc1Cl,-3.476
20,CCn1cc(CN2CCCN(C(=O)c3ccoc3C)CC2)cn1,105.3
21,CC(C)OCCS(=O)(=O)N1CCN(Cc2ccco2)CC1,-6.984
22,O=C(CNC(=O)N1CCc2c([nH]c3ccc(Cl)cc23)C1)N1CCOCC1,10.93
23,O=C(c1cc[nH]n1)N1CC[C@@H]2CN(Cc3cccnc3)S(=O)(=O)[C@@H]2CC1,-2.568
24,CCN(CC)CCNC(=O)CCc1c(C)nn(-c2ccc(Cl)cc2)c1C,108.7
25,Cc1cccc(N(CCC(N)=O)C(=O)c2ccnc(C)n2)c1,-10.53
26,Cc1cnc(CC2COCCN(C(=O)c3cncs3)C2)cn1 (stereo unspecified),133.5

row,Structure (SMILES),Percent Effect [%]
1,O=c1cc(CN2CCCC2)nc2n1CCCN(S(=O)(=O)C1CC1)C2,95.22
2,CCN1CCN(CC(O)c2ccc(F)cc2)CC1 (stereo unspecified),5.506
3,Cc1nc2ccc(CN3CC4(CCOC4)CCC3=O)cc2[nH]1 (stereo unspecified),9.533
4,CC(NC(=O)CNCCn1cccn1)c1ccc2c(c1)OCCO2 (stereo unspecified),-2.168
5,CCS(=O)(=O)c1ccc(N2CCC(NC(=O)c3cnn(C)c3)CC2)cc1,0.7528
6,CC(C)(C)CN[C@@H]1CO[C@H](CNC(=O)C2CCCC2)[C@H]1O,-14.33
7,CS(=O)(=O)NCc1cc2n(n1)CCCN(Cc1nc3ccccc3[nH]1)C2,2.68
8,CNS(=O)(=O)c1cccc(C(C)NCc2ccc(C)o2)c1 (stereo unspecified),-6.612
9,CCC(Nc1nc(C)nc2c1cnn2C)c1ncnn1CC (stereo unspecified),13.02
10,Cc1cc(C2CCCN(CC(=O)Nc3nc4c(s3)CCC4)C2)n[nH]1 (stereo unspecified),7.579
11,CC(C(=O)NCC(C)(C)c1ccc2c(c1)OCO2)n1ccnc1 (stereo unspecified),97.89
12,CN(c1ccc(CNC(=O)c2ccc(O)nc2)cc1)C1CCCCC1,6.661
13,CC(C)NS(=O)(=O)c1cc(C(=O)O)cc(-c2ccc3c(c2)OCO3)c1,10.97
14,CN(C)C(=O)CCC[S+]([O-])Cc1ccc(F)c(F)c1 (stereo unspecified),-13.45
15,COc1ccccc1C(O)CNC(=O)NCc1cccnc1OC (stereo unspecified),-5.086
16,CNC(=O)[C@@H]1C[C@@H](N)CN1c1nnc(-c2ccccc2)s1,-7.13
17,CNc1nc(CNC(=O)Nc2ccc(OC(C)C)cc2C)cs1,3.504
18,CCC1=NN2C(=N)/C(=C\c3cccn3-c3cccc(Cl)c3)C(=O)N=C2S1,116.1
19,CCNC(=O)Cn1ncc(N(C)CCc2ccccc2)cc1=O,6.09
20,NC(=O)Cn1ccc(NC(=O)C2(c3cccc(Cl)c3)CC2)n1,-4.273
21,CNc1cc2c(nn1)CCN(C(=O)C1CCCc3ccccc31)C2 (stereo unspecified),-4.064
22,O=C(O)C(F)(F)F.O=C(O)C(F)(F)F.c1ccc(CN2CCC3(CC2)CC(Oc2cccnc2)C3)nc1,-13.53
23,CS(=O)(=O)CCN1CCC(=Cc2ccccc2)CC1,3.303
24,CCOCCN1CCC(c2cncc(C)n2)CC1,133
25,CC(Cn1cccn1)NC(=O)Nc1nccs1 (stereo unspecified),-3.735
26,O=C(NCCCN1CCC(OC2CCCCC2)CC1)C1CCCC1,-7.761

row,Structure (SMILES),Percent Effect [%]
1,CC(=O)N1CCO[C@@H]2CN(S(=O)(=O)C3CC3)C[C@@H]2C1,90.6
2,Cl.O=C(Cn1c(-c2ccco2)cc2cccnc21)N1CCCC1,109.6
3,CC(C)N1CCc2[nH]nc(C(=O)N3CCCC3C)c2C1 (stereo unspecified),-13.09
4,CNC(=O)CN1CCC(NC(=O)N(C)Cc2cc(C)on2)CC1,7.433
5,CC(C)=CCN1CCN(Cc2nc3ccccc3[nH]2)[C@H]2CS(=O)(=O)C[C@H]21,-9.753
6,Cc1cnn(CC2CCCCN2C(=O)c2ccc3[nH]c(=O)[nH]c3c2)c1 (stereo unspecified),108.3
7,Cn1cc(C[C@H]2[C@@H](O)CCN2C(=O)c2ccc[nH]2)cn1,-3.734
8,CC(C)CC1COCCN1C(=O)Cc1cccs1 (stereo unspecified),-4.501
9,O=C(NCC(O)c1ccc(F)cc1)C1CCN(C2CCCCC2)CC1 (stereo unspecified),4.274
10,CC(C)(O)CN1CCN(C(=O)COC2CCCCC2)CC1,-14.17
11,Cc1ccc(Cl)c(NC(=O)c2cccc(CN3CC[C@H](O)C3)c2)c1,25.72
12,CCN(CC)CC(=O)N1CCN(CCCc2ccncc2)CC1,2.413
13,CCC(C(=O)NC1CCN(S(C)(=O)=O)CC1)n1cccn1 (stereo unspecified),-1.013
14,Cc1cc(-c2nccn2CCN2CCCCC2CO)oc1C (stereo unspecified),12.23
15,Cc1cc(C(=O)N2CCS(=O)(=O)CC2)c(C)o1,128.6
16,COc1ccc(C(C)NCCC(N)=O)cc1F (stereo unspecified),53.8
17,CCOC(C(=O)N1CCn2c(CC)nnc2C1)c1ccccc1 (stereo unspecified),26.72
18,CN1C(=O)CO[C@H](c2ccc(NC(=O)c3cccc(F)c3)cc2)[C@H]1CO,11.75
19,O=S(=O)(C1CC1)N1CCOCC2(CN(c3ncccn3)CCO2)C1 (stereo unspecified),-5.762
20,O=C(Nc1ccc2ncsc2c1)N1CCCN([C@H]2COC[C@@H]2O)CC1,-6.319
21,Cc1nn(C)c(Cl)c1C1CCCN1C(=O)c1cnc[nH]1 (stereo unspecified),106.1
22,Cc1ccccc1CN(Cc1ccncc1)CC(C)C,-4.812
23,O=C(NC[C@H]1O[C@H](Cc2cc(-c3ccccn3)on2)CC[C@@H]1O)C1CC1,-6.652
24,Cc1cc(CN(C)C(=O)C2CCCN(C(N)=O)C2)no1 (stereo unspecified),12.67
25,C[C@@H]1CN(C(=O)CCCn2nnc(-c3ccc(F)cc3)n2)C[C@]1(C)O,1.392
26,COc1ccc(CN2CCc3c(nc(-c4ccccn4)[nH]c3=O)C2)cc1,130.9

row,Structure (SMILES),Percent Effect [%]
1,COc1ccc(-c2n[nH]cc2CN(C)Cc2nccn2C)c(F)c1,-1.077
2,Cn1ccc(CN2CCC(c3ccccc3)CC2)cc1=O,1.288
3,Oc1ccc2oc3c(c2c1CN1CCOCC1)CCCC3,6.402
4,CSc1nccn1-c1cccc(C(=O)NCC2CC2)c1,-0.4347
5,CN(c1ccc(C(N)=O)nn1)C1CCC1,4.967
6,CCC(NCc1cc[nH]n1)c1nc(C(F)(F)F)cs1 (stereo unspecified),-5.752
7,Cc1cc(C)n(CC2CCCCN2C(=O)c2sccc2C#N)n1 (stereo unspecified),-7.705
8,CN1[C@H](CN2CCCC2)C[C@@H]2CN(C(=O)Cc3ccsc3)CC[C@@H]21.O=C(O)C(F)(F)F.O=C(O)C(F)(F)F,88.77
9,CC(CCNC(=O)NCCc1ccncc1)c1ccccc1 (stereo unspecified),4.177
10,O=C(O)C(F)(F)F.O=C1COC2(CCN(CC3CC3)CC2)CN1c1ccccc1,-2.17
11,c1cncc(CN(Cc2ccsc2)Cc2ccc(C3CCCCO3)o2)c1 (stereo unspecified),-4.94
12,CC(OCC(F)(F)F)C(=O)N1CCCCC1 (stereo unspecified),-2.646
13,O=C(O)C(F)(F)F.O=C(O)C(F)(F)F.c1ccc(COC[C@H]2CC[C@H]3[C@H](CCN3c3ncccn3)O2)nc1,-2.736
14,COC(=O)c1ccc(NC(=O)CN2CCCCC2C2OCCO2)cc1 (stereo unspecified),-2.306
15,Cn1ccc(CN2CCC(COC3CCCC3)CC2)cc1=O,0.749
16,Cc1ccc(CN2CCC3(CCC(=O)N3CC(=O)N(C)C)CC2)s1.O=C(O)C(F)(F)F,113.5
17,O=C(CSc1nc2c(cnn2CCO)c(=O)[nH]1)NC1CCCCC1,119.1
18,O=C(CN1CCc2ccccc2C1)NCc1ccco1,-0.1453
19,O=C(CSc1ccccc1)Nc1cnn(CC(=O)N2CCCO2)c1,2.043
20,Cn1ccnc1CC1CCCN(C(=O)Nc2cccn(C)c2=O)C1 (stereo unspecified),-3.094
21,Cc1cc(C)nc(CCNC(=O)C(c2ccc(F)cc2)N(C)C)n1 (stereo unspecified),7.326
22,CCc1nc(NCCCn2cccn2)c2c(n1)c(C)nn2C,10.76
23,CCN(C(=O)c1ccccc1I)C1CC(=O)NC1=O (stereo unspecified),4.049
